Source: PubChem BioAssay (NCI)
Compounds without any hit were thinned out: in the full panel of roughly 83,000, 20% have a hit.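 Activity criterion: percent growth below 10, measured after cells in 96-well plates were exposed to a single compound concentration for 48 hours.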 Unmarked numbers belong to inactive results. Activity calls are given as the source filed them.

Legend:
Experiment in all cases: NCI-60 one-dose screen, 48 h (100 = growth as untreated, 0 = no growth, -100 = all killed)
Details in all cases: 10 µM unless noted
[1] = system: SK-MEL-2 melanoma
[2] = system: EKVX NSCLC
[3] = system: SN12C renal
[4] = system: UO-31 renal
[5] = system: TK-10 renal
[6] = system: ACHN renal
[7] = system: CAKI-1 renal
[8] = system: A498 renal
[9] = system: CCRF-CEM leukemia
[10] = system: MOLT-4 leukemia
[11] = system: SR leukemia
[12] = system: RPMI-8226 leukemia
[13] = system: OVCAR-8 ovarian
[14] = system: OVCAR-5 ovarian
[15] = system: OVCAR-4 ovarian
[16] = system: SK-OV-3 ovarian
[17] = system: IGROV1 ovarian
[18] = system: OVCAR-3 ovarian
[19] = system: NCI/ADR-RES ovarian
[20] = system: HS 578T breast

Row | Compound | growth [1] | growth [2] | growth [3] | growth [4] | growth [5] | growth [6] | growth [7] | growth [8] | growth [9] | growth [10] | growth [11] | growth [12] | growth [13] | growth [14] | growth [15] | growth [16] [%] | growth [17] | growth [18] | growth [19] | growth [20]
1 | CCCn1c(=S)sc2c1nc(C)n1c(Nc3ccccc3)nnc21 | -0.18% (active) | 36.6% | 55.6% | 71.6% | 86.7% | 82.8% | 93.9% | 57.2% | 66.3% | 31.1% | 61.4% | 45.9% | 71.3% | 107% | 42.8% | 89.2 | 80.3% | 61.5% | 85.4% | 
2 | Cn1c(O)c(C(/C=C/c2ccccc2)=Nc2ccccc2N)c(=O)n(C)c1=O | 129% | 82% | 96.1% | 83.4% | 134% | 99.3% | 102% | 130% | 67.3% | -43.5% (active) | -19.7% (active) | 58.7% | 107% | 83.4% | 101% | 110 | 77.4% | 105% | 96.5% | 
3 | COc1cc(Nc2c3ccc(Cl)cc3nc3ccc(OC)cc23)c2ncccc2c1 | 78.6% | 39.2% | 52.5% | 26.9% | 44.7% | 31.2% | 32.2% | 62.4% | 26.9% | 39.3% | 19.8% | 55.5% |  | 70.2% | 20.3% | 52.5 | 32.2% | 33.9% | 53.9% | 65.1%
4 | Cc1ccc(/C=C(\C#N)C(=O)Nc2ncc(Cc3cc(Cl)ccc3Cl)s2)o1 | 45.9% | 60.4% | 58.9% | 31.7% | 44.1% | 45.4% | 23.7% | 40.5% | 55.4% | 40.7% | 90.1% | 49.3% | 49.8% | 69.6% | 1.2% (active) | 62 | 71.7% | 75.4% | 52.5% | 
5 | CC(C)c1ccc(-n2c(=S)[nH]c3sc4c(c3c2=O)CCC(=O)C4)cc1 | 91.4% | 47% | 50.8% | 46.9% | 106% | 82% | 74.2% | 112% | 18.2% | 75.7% | 50% | 15.9% | 49.9% | 68.2% | 46.5% | 84.3 | 63.1% | 53% | 44% | 32.4%
6 | COC(=O)C1=C(C)NC(C)=C(C(=O)OCC(C)C)C1c1ccccc1[N+](=O)[O-] (stereo not given) | 64.8% | 58.3% | 64.3% | 28.3% | 80.7% | 26.8% | 21.9% | 50.4% | 7.1% (active) | 43.6% | 20.3% | 53.1% | 61.6% | 98.7% | 51.8% | 82.7 | 56.9% | 56.5% | 48.8% | 112%
7 | Cn1cc(-c2csc(-c3cn(C)c4ccc(Br)cc34)n2)c2cnccc21 | 47.7% | -79.1% (active) | -91.5% (active) | -89.9% (active) | -75.7% (active) | -99.5% (active) | -82.2% (active) | 68.7% | -38.1% (active) | -58.9% (active) | -29.6% (active) | -37.3% (active) | -49.4% (active) | -67.3% (active) | -50.9% (active) | 96.5 | -91.5% (active) | -92.9% (active) | -69.5% (active) | -40% (active)
8 | C=C1C(=O)O[C@H]2[C@H]1CC/C(COC(=O)NCCCCCCCCNC(=O)OC/C1=C/CC[C@@]3(C)O[C@H]3[C@H]3OC(=O)C(=C)[C@@H]3CC1)=C\CC[C@@]1(C)O[C@@H]21 | -57.5% (active) | -82.4% (active) | -68.7% (active) | -92.4% (active) | -97.9% (active) | -93.2% (active) | -90.1% (active) | -88.7% (active) | -47.3% (active) | -27.5% (active) | -37.6% (active) | -42.8% (active) | -51.2% (active) | -79.6% (active) | -82.9% (active) | 34.4 | -74.3% (active) | -94.1% (active) | 43.9% | 
9 | C=C1C(=O)O[C@H]2[C@H]1CC/C(CNC(=O)c1cc3ccccc3[nH]1)=C\CC[C@@]1(C)O[C@@H]21 | -60.8% (active) | 14% | -43.3% (active) | -73.5% (active) | -89.9% (active) | -77.6% (active) | -60.4% (active) | -63.4% (active) | -35.7% (active) | -35.5% (active) | -37.4% (active) | -29% (active) | -26.2% (active) | -46% (active) | -7.16% (active) | 68 | -26.3% (active) | -93.8% (active) | 22.4% | 
10 | O=C1C(Cl)=C(NCCN2CCOCC2)C(=O)c2ncccc21 | -23.8% (active) | -78.9% (active) | -69.2% (active) | -75.7% (active) | 28.3% | -42.5% (active) | 88.5% | 74.2% | 5.23% (active) | 8.73% (active) | -17.9% (active) | 20.4% | 31.1% | -22.8% (active) | 95.8% | 41.5 | -58.8% (active) | -63.5% (active) | 67.8% | 1.02% (active)
11 | O=C(Nc1ccccc1O)c1ccccc1Nc1ccnc(C(F)(F)F)c1 | 104% | 93% | 87.3% | 66.2% | 136% | 93.8% | 98.3% | 145% | 84.8% | 74.5% | 76% | 56.5% | 100% | 99.9% | 95.8% | 100 | 79.5% | 97.6% | 90.7% | 96.4%
12 | O=C(CN1CCN(c2cc3c(cc2F)c(=O)c(C(=O)O)cn3C2CC2)CC1)N/N=C/c1ccncc1 | 105% | 98.3% | 106% | 90.6% | 91.6% | 99.6% | 93.8% | 96.4% | 94% | 101% | 107% | 93.2% | 97.5% | 98.2% | 98.9% | 102 | 108% | 96.9% | 107% | 
13 | COc1cc2c(c(OC)c1OC)C(=O)N[C@@H]1[C@@H](O)[C@@H](O)[C@H](O)C[C@@H]21 | 117% | 103% | 104% | 87.1% | 98.5% | 99.7% | 94.1% | 112% | 104% | 104% | 95.6% | 102% | 97.3% | 106% | 107% | 99.9 | 111% | 112% | 108% | 
14 | COc1cc2cc(Oc3ccc(NC(=O)Nc4ccccc4)cc3)c(C)nc2cc1OCCN1CCCCC1 | 100% | 99.8% | 89.9% | 64.3% | 108% | 84.4% | 96.1% | 55.4% | -20.9% (active) | -22.2% (active) | -25.9% (active) | 44.3% | 46.5% | 119% | 83.1% | 110 | 92.3% | 101% | 90.5% | 
15 | CCOc1ccc(NC(=O)c2cc(OC)c(OC)c(OC)c2)cc1 | 16.1% | 54.1% | 56% | 52% | 60.3% | 55.9% | 39.8% | -0.366% (active) | 27.9% | 31.6% | 24.7% | 27% | 49.5% | 94% | 65% | 40.6 | 53.1% | -3.43% (active) | 11.5% | 26.8%
16 | COc1cc(C(=O)C(=O)c2cc(OC)c(O)c(OC)c2)cc(OC)c1O | 115% | 104% | 91.3% | 98.6% | 95.8% | 98% | 105% | 92.5% | 88.3% | 108% | 103% | 91.3% | 102% | 97% | 101% | 103 | 117% | 103% | 101% | 
